Test results as given in the supplement of paper PMC11732987, “Enantioselective OTUD7B fragment discovery through chemoproteomics screening and high-throughput optimisation” (Communications Chemistry, 2025).

What was measured:
Test in all cases: log2 ratio of Biotin-Ahx-Ub-VS probe labelling (fragment/DMSO); higher = less target engagement (more negative = stronger competition), active = hit call of the paper (q ≤ 0.05, log2 ratio ≤ -1)
Conditions in all cases: compound concentration: 200 uM; treatment time: 3 h
USP19 = target: T1, USP19 (UniProt O94966)
T1 sequence (whole entry): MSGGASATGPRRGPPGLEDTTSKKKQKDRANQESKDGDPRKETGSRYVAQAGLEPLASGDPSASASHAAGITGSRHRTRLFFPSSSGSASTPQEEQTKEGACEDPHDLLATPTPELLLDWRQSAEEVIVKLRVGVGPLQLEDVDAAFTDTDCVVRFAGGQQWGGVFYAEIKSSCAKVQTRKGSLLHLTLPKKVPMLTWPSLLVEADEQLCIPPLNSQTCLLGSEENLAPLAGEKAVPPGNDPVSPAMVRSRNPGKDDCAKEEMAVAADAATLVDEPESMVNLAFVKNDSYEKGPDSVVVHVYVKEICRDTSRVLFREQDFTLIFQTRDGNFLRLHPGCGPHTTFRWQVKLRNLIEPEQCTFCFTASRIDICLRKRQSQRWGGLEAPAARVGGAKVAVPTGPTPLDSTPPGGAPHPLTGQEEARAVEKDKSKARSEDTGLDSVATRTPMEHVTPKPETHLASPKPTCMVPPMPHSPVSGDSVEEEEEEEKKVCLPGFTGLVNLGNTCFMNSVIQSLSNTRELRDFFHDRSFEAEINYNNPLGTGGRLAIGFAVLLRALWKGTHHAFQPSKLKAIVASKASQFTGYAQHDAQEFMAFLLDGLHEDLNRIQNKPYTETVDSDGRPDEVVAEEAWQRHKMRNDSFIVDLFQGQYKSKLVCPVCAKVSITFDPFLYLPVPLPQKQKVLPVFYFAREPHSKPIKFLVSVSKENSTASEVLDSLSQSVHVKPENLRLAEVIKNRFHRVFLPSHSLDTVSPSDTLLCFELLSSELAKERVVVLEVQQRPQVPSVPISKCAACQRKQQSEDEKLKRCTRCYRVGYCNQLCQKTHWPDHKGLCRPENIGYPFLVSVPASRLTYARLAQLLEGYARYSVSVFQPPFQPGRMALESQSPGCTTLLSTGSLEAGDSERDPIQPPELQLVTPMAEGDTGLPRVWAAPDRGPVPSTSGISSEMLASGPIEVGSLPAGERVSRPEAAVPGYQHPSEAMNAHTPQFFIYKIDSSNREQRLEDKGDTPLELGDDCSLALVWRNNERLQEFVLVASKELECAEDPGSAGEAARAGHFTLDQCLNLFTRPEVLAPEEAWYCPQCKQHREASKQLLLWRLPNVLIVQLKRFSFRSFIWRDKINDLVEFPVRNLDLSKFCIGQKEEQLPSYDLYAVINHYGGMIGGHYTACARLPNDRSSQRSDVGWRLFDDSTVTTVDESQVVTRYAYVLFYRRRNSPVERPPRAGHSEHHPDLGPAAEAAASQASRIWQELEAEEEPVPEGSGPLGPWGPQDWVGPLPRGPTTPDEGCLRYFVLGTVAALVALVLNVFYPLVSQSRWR
Method in brief: (§1)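 HEK293T lysate (495 µg per sample, in Tris/CHAPS/IGEPAL buffer with protease inhibitors) was treated in triplicate with fragment at 200 µM or with DMSO for 3 h. It was then treated with Biotin-Ahx-Ub-VS (0.5 µM final) for 1 h. Labelled DUBs were NeutrAvidin-enriched, digested with LysC and trypsin, and run by diaPASEF LC-MS/MS. Spectronaut label-free quantities were global-median-normalised. Values are average log2 ratios fragment/DMSO by unpaired t-test, using proteins with ≥2 unique peptides.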

USP24 = USP24 (UniProt Q9UPU5)
Method in brief: as §1

USP25 = target: T2, USP25 (UniProt Q9UHP3)
T2 sequence (whole entry): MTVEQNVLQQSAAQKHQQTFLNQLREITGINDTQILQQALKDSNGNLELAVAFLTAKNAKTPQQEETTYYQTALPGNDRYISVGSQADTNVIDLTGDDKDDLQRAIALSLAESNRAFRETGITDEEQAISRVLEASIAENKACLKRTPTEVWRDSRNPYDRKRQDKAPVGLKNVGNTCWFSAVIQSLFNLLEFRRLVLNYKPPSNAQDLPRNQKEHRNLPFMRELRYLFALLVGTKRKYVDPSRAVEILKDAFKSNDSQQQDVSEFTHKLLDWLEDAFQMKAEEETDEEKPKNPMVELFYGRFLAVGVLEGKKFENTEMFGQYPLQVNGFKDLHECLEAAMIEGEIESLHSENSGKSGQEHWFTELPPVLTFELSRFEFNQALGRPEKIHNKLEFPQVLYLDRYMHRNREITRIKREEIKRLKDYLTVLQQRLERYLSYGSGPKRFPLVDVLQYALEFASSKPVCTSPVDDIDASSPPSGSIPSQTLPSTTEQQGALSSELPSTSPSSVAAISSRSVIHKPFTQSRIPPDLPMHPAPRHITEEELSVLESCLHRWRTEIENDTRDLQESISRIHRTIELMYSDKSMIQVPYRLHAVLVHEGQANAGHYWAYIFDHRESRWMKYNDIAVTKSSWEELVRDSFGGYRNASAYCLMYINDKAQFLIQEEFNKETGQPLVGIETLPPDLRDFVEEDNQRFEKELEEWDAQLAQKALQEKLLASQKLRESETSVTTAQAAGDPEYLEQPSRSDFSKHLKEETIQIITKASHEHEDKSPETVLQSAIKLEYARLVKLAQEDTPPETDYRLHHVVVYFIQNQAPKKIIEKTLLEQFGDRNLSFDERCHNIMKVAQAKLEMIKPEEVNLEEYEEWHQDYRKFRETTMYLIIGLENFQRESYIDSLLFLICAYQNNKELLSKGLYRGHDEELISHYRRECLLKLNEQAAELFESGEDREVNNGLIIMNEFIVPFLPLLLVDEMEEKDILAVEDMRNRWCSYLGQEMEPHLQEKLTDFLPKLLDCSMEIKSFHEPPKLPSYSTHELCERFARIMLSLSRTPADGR
Method in brief: as §1

USP28 = target: T3, USP28 (UniProt Q96RU2)
T3 sequence (whole entry): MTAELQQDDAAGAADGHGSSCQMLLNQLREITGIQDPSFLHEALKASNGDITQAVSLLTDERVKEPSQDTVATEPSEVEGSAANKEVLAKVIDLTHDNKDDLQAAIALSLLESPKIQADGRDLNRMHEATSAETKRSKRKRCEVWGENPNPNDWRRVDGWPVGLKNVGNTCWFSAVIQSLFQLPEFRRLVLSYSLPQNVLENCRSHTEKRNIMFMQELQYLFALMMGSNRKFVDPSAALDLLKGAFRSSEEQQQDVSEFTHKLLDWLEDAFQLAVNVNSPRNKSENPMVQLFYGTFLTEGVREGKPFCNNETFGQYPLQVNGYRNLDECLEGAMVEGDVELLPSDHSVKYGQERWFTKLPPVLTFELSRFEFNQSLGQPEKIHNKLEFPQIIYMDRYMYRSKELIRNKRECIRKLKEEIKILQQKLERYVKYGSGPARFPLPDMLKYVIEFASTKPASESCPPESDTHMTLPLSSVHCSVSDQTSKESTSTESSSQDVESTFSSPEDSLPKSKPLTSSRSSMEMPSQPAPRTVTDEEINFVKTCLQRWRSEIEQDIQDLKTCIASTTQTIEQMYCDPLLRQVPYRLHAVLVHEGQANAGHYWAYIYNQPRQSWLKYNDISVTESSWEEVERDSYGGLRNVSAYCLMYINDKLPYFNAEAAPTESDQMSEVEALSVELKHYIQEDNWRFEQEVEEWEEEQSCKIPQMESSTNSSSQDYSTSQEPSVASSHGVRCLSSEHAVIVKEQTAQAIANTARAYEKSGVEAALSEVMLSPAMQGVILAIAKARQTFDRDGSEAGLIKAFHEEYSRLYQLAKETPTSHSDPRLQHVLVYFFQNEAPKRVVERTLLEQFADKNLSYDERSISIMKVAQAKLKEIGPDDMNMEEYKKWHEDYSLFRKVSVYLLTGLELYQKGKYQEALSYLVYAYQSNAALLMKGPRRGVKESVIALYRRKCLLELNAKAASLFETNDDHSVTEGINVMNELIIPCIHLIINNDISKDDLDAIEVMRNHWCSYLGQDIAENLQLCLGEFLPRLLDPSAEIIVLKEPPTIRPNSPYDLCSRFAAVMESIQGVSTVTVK
Method in brief: as §1

Measured: log2 ratio of Biotin-Ahx-Ub-VS probe labelling

Sequence of USP24 (Q9UPU5 whole entry): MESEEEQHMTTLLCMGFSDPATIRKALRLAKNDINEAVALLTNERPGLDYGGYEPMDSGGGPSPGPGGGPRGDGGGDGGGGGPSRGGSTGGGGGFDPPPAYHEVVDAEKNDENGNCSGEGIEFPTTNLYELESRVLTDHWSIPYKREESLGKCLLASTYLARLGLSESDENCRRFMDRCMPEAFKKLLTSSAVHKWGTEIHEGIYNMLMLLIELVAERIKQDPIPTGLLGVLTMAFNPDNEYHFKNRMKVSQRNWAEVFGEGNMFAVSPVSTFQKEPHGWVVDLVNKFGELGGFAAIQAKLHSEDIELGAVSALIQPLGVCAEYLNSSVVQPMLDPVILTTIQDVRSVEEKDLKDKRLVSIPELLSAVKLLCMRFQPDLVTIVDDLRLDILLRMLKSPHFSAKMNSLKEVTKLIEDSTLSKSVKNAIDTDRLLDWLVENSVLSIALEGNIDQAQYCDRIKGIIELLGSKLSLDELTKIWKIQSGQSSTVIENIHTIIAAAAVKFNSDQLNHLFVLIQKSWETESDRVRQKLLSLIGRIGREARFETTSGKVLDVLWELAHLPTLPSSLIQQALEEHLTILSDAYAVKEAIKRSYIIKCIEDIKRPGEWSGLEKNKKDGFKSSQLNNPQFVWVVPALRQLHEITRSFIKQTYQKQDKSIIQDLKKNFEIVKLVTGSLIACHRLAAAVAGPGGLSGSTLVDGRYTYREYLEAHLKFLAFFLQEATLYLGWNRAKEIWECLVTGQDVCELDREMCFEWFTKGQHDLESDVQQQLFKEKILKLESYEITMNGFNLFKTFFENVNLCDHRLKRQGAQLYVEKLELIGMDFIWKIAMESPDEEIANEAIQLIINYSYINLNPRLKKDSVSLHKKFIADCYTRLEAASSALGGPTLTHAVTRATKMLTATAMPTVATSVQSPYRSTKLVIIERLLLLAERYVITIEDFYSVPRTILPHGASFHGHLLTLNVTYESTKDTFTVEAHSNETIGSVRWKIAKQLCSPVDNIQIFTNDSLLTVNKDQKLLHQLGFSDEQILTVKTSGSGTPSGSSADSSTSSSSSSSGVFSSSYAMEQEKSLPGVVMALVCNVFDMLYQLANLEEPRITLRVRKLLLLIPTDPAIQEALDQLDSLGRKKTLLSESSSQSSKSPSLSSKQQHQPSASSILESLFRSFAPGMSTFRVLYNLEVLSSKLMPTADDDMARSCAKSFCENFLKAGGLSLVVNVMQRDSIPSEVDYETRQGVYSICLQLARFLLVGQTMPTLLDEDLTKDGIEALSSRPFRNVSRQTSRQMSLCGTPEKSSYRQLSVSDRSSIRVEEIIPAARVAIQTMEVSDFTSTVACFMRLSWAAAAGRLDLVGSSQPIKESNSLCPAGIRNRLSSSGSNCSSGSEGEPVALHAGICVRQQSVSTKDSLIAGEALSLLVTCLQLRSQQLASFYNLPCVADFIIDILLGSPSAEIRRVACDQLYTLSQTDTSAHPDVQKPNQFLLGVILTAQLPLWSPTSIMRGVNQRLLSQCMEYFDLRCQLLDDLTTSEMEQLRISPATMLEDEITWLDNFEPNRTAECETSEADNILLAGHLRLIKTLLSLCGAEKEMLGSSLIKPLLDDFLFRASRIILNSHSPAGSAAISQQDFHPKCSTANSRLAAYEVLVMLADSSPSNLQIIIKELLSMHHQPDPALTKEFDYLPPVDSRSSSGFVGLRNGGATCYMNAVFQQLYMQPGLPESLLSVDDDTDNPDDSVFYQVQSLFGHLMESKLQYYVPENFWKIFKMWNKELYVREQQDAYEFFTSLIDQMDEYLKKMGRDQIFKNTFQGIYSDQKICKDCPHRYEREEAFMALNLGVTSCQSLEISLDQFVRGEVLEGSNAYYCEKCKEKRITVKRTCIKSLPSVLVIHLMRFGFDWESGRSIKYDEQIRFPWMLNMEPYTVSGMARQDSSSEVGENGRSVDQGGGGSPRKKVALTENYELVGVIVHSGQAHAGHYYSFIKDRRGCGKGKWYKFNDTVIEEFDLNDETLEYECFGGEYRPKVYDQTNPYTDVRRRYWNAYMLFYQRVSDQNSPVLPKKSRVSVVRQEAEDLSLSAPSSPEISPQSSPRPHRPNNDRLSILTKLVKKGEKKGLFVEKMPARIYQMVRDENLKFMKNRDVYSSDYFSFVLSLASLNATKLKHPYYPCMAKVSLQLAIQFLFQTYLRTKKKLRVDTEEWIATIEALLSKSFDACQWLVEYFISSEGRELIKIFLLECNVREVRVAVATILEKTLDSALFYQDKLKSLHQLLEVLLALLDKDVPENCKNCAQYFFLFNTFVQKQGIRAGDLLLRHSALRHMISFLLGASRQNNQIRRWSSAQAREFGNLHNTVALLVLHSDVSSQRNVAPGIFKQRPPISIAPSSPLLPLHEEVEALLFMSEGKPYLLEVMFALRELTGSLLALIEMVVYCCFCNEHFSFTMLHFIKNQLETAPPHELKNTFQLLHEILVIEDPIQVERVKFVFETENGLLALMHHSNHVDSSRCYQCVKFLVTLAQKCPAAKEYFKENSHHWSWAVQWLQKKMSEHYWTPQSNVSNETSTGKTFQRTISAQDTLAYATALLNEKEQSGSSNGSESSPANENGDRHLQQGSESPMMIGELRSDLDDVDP

Cc1ccc(-c2nnc(C)[nH]2)c(NC(=O)CCl)c1
inactive: USP19 0.0362 | USP24 -0.204 | USP25 -0.734 | USP28 -0.643
